# Results from PubChem BioAssay AID1159580 (chemical genetic matrix, 2015).
# Screen size: about 5,500 compounds; about 2,000 (36%) were called active. Another 18% or so got no clear call; they are omitted. Some of the results follow. A number with no mark means an inactive call. Rule as the data show it: active = normalized growth mostly below about 0.91 (no sharp cut-off); inconclusive = no clear call, values can overlap the other calls; inactive = mostly above about 0.92.
# Assay: chemical genetic growth profiling, strain panel (AID 1159580);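 also: tested at 20 µM; growth read once vehicle control cultures reached saturation at 30 °C; 1 = growth at the plate median or of vehicle wells; lower values mean less growth of the strain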
# Conditions: S. cerevisiae deletion strains, growth OD
structure (smiles),measurement,setting,value
O=C(NCCc1ccncc1)c1ccc(Cl)c(Cl)c1,normalized growth,"locus YAR019C, strain CDC15, hits give low values",0.985
same,normalized growth,"locus YBL105C, strain PKC1, hits give low values",0.987
same,normalized growth,"locus YBR135W, strain CKS1, hits give low values",0.988
same,normalized growth,"locus YBR136W, strain MEC1, hits give low values",0.987
same,normalized growth,"locus YBR160W, strain CDC28, hits give low values",0.991
same,normalized growth,"locus YDL017W, strain CDC7, hits give low values",0.991
same,normalized growth,"locus YDL028C, strain MPS1, hits give low values",0.985
same,normalized growth,"locus YDL101C, strain DUN1, hits give low values",0.98
same,normalized growth,"locus YDL108W, strain KIN28, hits give low values",0.981
same,normalized growth,"locus YDL132W, strain cdc53, hits give low values",0.998
same,normalized growth,"locus YDL214C, strain PRR2, hits give low values",0.945
same,normalized growth,"locus YDR052C, strain DBF4, hits give low values",0.988
same,normalized growth,"locus YDR054C, strain cdc34, hits give low values",0.984
same,normalized growth,"locus YDR226W, strain ADK1, hits give low values",0.985
same,normalized growth,"locus YDR477W, strain SNF1, hits give low values",1.01
same,normalized growth,"locus YER123W, strain YCK3, hits give low values",0.877
same,normalized growth,"locus YER133W, strain GLC7, hits give low values",0.969
same,normalized growth,"locus YFL009W, strain cdc4, hits give low values",0.982
same,normalized growth,"locus YFL029C, strain CAK1, hits give low values",0.98
same,normalized growth,"locus YFR003C, strain YPI1, hits give low values",0.984
same,normalized growth,"locus YFR019W, strain FAB1, hits give low values",0.927
same,normalized growth,"locus YFR028C, strain CDC14, hits give low values",0.994
same,normalized growth,"locus YGR040W, strain KSS1, hits give low values",0.992
same,normalized growth,"locus YGR052W, strain FMP48, hits give low values",0.985
same,normalized growth,"locus YGR092W, strain DBF2, hits give low values",1
same,normalized growth,"locus YHR030C, strain SLT2, hits give low values",0.911
same,normalized growth,"locus YHR079C, strain IRE1, hits give low values",0.938
same,normalized growth,"locus YHR082C, strain KSP1, hits give low values",1.1
same,normalized growth,"locus YHR205W, strain SCH9, hits give low values",0.99
same,normalized growth,"locus YIL147C, strain SLN1, hits give low values",0.986
same,normalized growth,"locus YJL095W, strain BCK1, hits give low values",0.925
same,normalized growth,"locus YJL128C, strain PBS2, hits give low values",0.94
same,normalized growth,"locus YJL157C, strain FAR1, hits give low values",0.96
same,normalized growth,"locus YJR016C, strain ILV3, hits give low values",0.995
same,normalized growth,"locus YJR066W, strain TOR1 (second series), hits give low values",1.03
same,normalized growth,"locus YJR066W, strain TOR1, hits give low values",1.04
same,normalized growth,"locus YKL048C, strain ELM1, hits give low values",0.992
same,normalized growth,"locus YKL067W, strain YNK1, hits give low values",0.947
same,normalized growth,"locus YKL101W, strain HSL1, hits give low values",0.941
same,normalized growth,"locus YKL193C, strain SDS22, hits give low values",0.992
same,normalized growth,"locus YKL203C, strain TOR2, hits give low values",1.01
same,normalized growth,"locus YLR113W, strain HOG1, hits give low values",0.756 (active)
same,normalized growth,"locus YLR133W, strain CKI1, hits give low values",0.977
same,normalized growth,"locus YLR403W, strain SFP1, hits give low values",0.972
same,normalized growth,"locus YML070W, strain DAK1, hits give low values",0.941
same,normalized growth,"locus YMR001C, strain CDC5, hits give low values",0.989
same,normalized growth,"locus YMR205C, strain PFK2 (second series), hits give low values",0.978
same,normalized growth,"locus YMR277W, strain FCP1, hits give low values",0.989
same,normalized growth,"locus YNL006W, strain LST8, hits give low values",0.976
same,normalized growth,"locus YNL020C, strain ARK1, hits give low values",0.964
same,normalized growth,"locus YNL161W, strain CBK1, hits give low values",0.991
same,normalized growth,"locus YNL183C, strain NPR1, hits give low values",1.01
same,normalized growth,"locus YNL207W, strain RIO2, hits give low values",0.991
same,normalized growth,"locus YNL222W, strain SSU72, hits give low values",0.992
same,normalized growth,"locus YNL307C, strain MCK1 (second series), hits give low values",0.961
same,normalized growth,"locus YOL078W, strain AVO1, hits give low values",0.997
same,normalized growth,"locus YOL136C, strain PFK27, hits give low values",0.945
same,normalized growth,"locus YOR061W, strain CKA2, hits give low values",0.924
same,normalized growth,"locus YOR119C, strain RIO1, hits give low values",1.03
same,normalized growth,"locus YOR231W, strain MKK1, hits give low values",0.916
same,normalized growth,"locus YOR329C, strain SCD5, hits give low values",0.991
same,normalized growth,"locus YPL031C, strain PHO85, hits give low values",0.976
same,normalized growth,"locus YPL153C, strain RAD53, hits give low values",0.993
same,normalized growth,"locus YPL204W, strain HRR25, hits give low values",0.972
same,normalized growth,"locus YPL209C, strain IPL1, hits give low values",0.987
same,normalized growth,"locus YPL256C, strain CLN2, hits give low values",0.868
same,normalized growth,"locus YPR025C, strain CCL1, hits give low values",0.992
same,normalized growth,"locus YPR106W, strain ISR1, hits give low values",0.983
same,normalized growth,"locus YPR111W, strain DBF20, hits give low values",0.961
same,normalized growth,"strain NNK1, hits give low values",0.982
same,normalized growth,"strain TSCII, hits give low values",0.983
